# From a collection of fitness landscapes (doi:10.1016/j.celrep.2020.107928)
# The full ranking holds about 81,000 sequences; the median of “one-hybrid fitness for binding NBS DNA” is about -0.1, and the highest 2% start at about 0.36. Shown is part of a subset that was picked to be rich in the highest values.
# B1: Caulobacter ParB omega fusion; a variant is named by its letters at X, in order, B8GW30 (parent)
# chain: MESVVVGEPGMSEGRRGLGRGLSALLGEVDAAPAQAPGEQLGGSREAPIEILQRNPDQPRRTFREEDLEDLSNSIREKGVLQPILVRPSPDTAGEYQIVAGERAWRAAQRAGLKTVPIMVRELDDLAVLEIGIIENVQRADLNVLEEALSYKVLMEKFERTQENIAQTIGKSXSHVANXMRLLXLPDEVQSYLVSGELTAXHARAIAAAADPVALAKQIIEGGLSVRETEALARKAPNLSAGKSKGGRPPRVKDTDTQALESDLSSVLGLDVSIDHRGSTGTLTITYATLEQLDDLCNRLTRGI
# Variants of: B1
# Experiment: one-hybrid fitness for binding NBS DNA (the Noc-binding site; scaled: cognate 1, non-cognate 0); higher = stronger binding
# Settings: with NBS DNA site
# How it was run: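 Values were rescaled so that cognate is 1 and non-cognate is 0. Each is a fitness, the log change in a variant's read ratio to wild type from Illumina reads of plasmids before and after selection, with three replicate libraries pooled and variants under 10 reads dropped. Selection of the Caulobacter ParB libraries, four specificity codons randomised, used E. coli USO with a HIS3 reporter, site 19 bp from the promoter, on M9-minus-histidine with 0.1 mM IPTG and 5 mM 3-AT for 48 hours at 37°C.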
row,Variant,one-hybrid fitness for binding NBS DNA
1,QRKA,0.692
2,QPVA,≤ 0.2
3,QCVA,0.298
4,DRKA,≤ 0.2
5,NRKA,≤ 0.2
6,QRVA,0.511
7,TSKG,≤ 0.2
8,PRAV,≤ 0.2
9,TDDT,≤ 0.2
10,IQLF,≤ 0.2
11,LTEG,≤ 0.2
12,QNKR,0.504
13,QNVR,≤ 0.2
14,QNKN,≤ 0.2
15,QNRR,0.439
16,QNDR,≤ 0.2
17,QNYR,0.203
18,MEGC,≤ 0.2
19,QKHA,0.28
20,QSHA,0.275
21,QRHA,0.629
22,QIHA,0.201
23,QPHA,≤ 0.2

row,Variant,one-hybrid fitness for binding NBS DNA
1,QCHA,0.422
2,ADPD,≤ 0.2
3,TEMV,≤ 0.2
4,FTMS,≤ 0.2
5,MEGT,≤ 0.2
6,APSI,≤ 0.2
7,RVGR,0.491
8,RVGM,≤ 0.2
9,RVGD,≤ 0.2
10,RVGH,≤ 0.2
11,RVGT,0.491
12,RVGP,≤ 0.2
13,RVGS,0.463
14,RVGN,≤ 0.2
15,RVGF,≤ 0.2
16,AKNC,≤ 0.2
17,RDQV,≤ 0.2
18,QMHW,≤ 0.2
19,MIEP,≤ 0.2
20,EVLS,≤ 0.2
21,MMLC,≤ 0.2
22,CVFT,≤ 0.2
23,HSNA,≤ 0.2

row,Variant,one-hybrid fitness for binding NBS DNA
1,QYDH,≤ 0.2
2,QYRD,≤ 0.2
3,QYIS,0.202
4,QYYH,≤ 0.2
5,QYRS,0.644
6,QYRN,0.38
7,QYRH,0.541
8,QYRP,0.216
9,QYYS,0.312
10,GEPE,≤ 0.2
11,HWPK,≤ 0.2
12,GQSC,≤ 0.2
13,RFKM,≤ 0.2
14,AIRM,≤ 0.2
15,RFKN,≤ 0.2
16,RLKN,≤ 0.2
17,RFKH,≤ 0.2
18,RPKS,≤ 0.2
19,RLKS,0.554
20,RLKD,≤ 0.2
21,RHKP,≤ 0.2
22,RCKS,0.612
23,RHKS,0.57

row,Variant,one-hybrid fitness for binding NBS DNA
1,RCKD,≤ 0.2
2,RFKS,0.444
3,RHKN,0.205
4,TSAW,≤ 0.2
5,RVSW,≤ 0.2
6,DRFC,≤ 0.2
7,SYSC,≤ 0.2
8,PYQW,≤ 0.2
9,SPAY,≤ 0.2
10,KNRG,≤ 0.2
11,RSKS,0.567
12,RAVS,0.239
13,RIVS,≤ 0.2
14,RIKP,≤ 0.2
15,RAKS,0.571
16,RAKH,0.36
17,RSKD,≤ 0.2
18,RIKS,0.499
19,RSVS,0.285
20,HGYR,≤ 0.2
21,STVP,≤ 0.2
22,PRHI,≤ 0.2
23,VTRH,≤ 0.2

row,Variant,one-hybrid fitness for binding NBS DNA
1,QTNL,0.214
2,RIFT,≤ 0.2
3,RMAP,≤ 0.2
4,RIAT,0.376
5,RMFT,0.261
6,RIAD,≤ 0.2
7,RLAD,≤ 0.2
8,RLFT,0.238
9,RSAN,≤ 0.2
10,RMAT,0.426
11,RLAT,0.423
12,RDAT,≤ 0.2
13,RSAT,0.414
14,LYNV,≤ 0.2
15,GATD,≤ 0.2
16,PPMS,≤ 0.2
17,HKTC,≤ 0.2
18,MLVG,≤ 0.2
19,YTRD,≤ 0.2
20,RCAV,≤ 0.2
21,RAAT,0.364
22,RHFT,0.245
23,RAAP,≤ 0.2

row,Variant,one-hybrid fitness for binding NBS DNA
1,RAFT,0.242
2,RHAT,0.432
3,RHAH,≤ 0.2
4,RPAT,≤ 0.2
5,RCAT,0.515
6,RFAT,≤ 0.2
7,TFCI,≤ 0.2
8,NDTY,≤ 0.2
9,AWHV,≤ 0.2
10,HGAR,≤ 0.2
11,EIKR,≤ 0.2
12,WKER,≤ 0.2
13,RDQR,≤ 0.2
14,RSQP,≤ 0.2
15,RSQR,0.44
16,RPQR,≤ 0.2
17,RCQR,0.512
18,RFQR,0.282
19,FPQS,≤ 0.2
20,RQKQ,0.244
21,RQHT,0.417
22,RQHK,≤ 0.2
23,RQNS,0.48

row,Variant,one-hybrid fitness for binding NBS DNA
1,RQKT,0.63
2,RQSP,≤ 0.2
3,RQDS,≤ 0.2
4,RQSS,0.446
5,RQSN,≤ 0.2
6,RQVT,0.216
7,RQHF,≤ 0.2
8,RQNH,0.34
9,SYHE,≤ 0.2
10,SRKD,≤ 0.2
11,HWGA,≤ 0.2
12,RMER,0.227
13,EGHG,≤ 0.2
14,DQTE,≤ 0.2
15,MCRV,≤ 0.2
16,RQSG,≤ 0.2
17,RQGT,0.351
18,RQFT,0.204
19,RQNT,0.53
20,RQCH,≤ 0.2
21,RQCP,≤ 0.2
22,RQDT,0.268
23,RQST,0.474

row,Variant,one-hybrid fitness for binding NBS DNA
1,RQAT,0.385
2,RQNP,≤ 0.2
3,RQAD,≤ 0.2
4,RQCT,0.382
5,SAEQ,≤ 0.2
6,SIIG,≤ 0.2
7,HRTH,≤ 0.2
8,VQPC,≤ 0.2
9,RQAH,≤ 0.2
10,RQYT,0.353
11,RQRT,0.615
12,RQAS,0.38
13,RQPT,≤ 0.2
14,RQFS,0.206
15,PKKW,≤ 0.2
16,TRLN,≤ 0.2
17,IGRT,≤ 0.2
18,QQDV,≤ 0.2
19,QQRV,0.493
20,QQFV,≤ 0.2
21,QQKV,0.533
22,QQYV,≤ 0.2
23,QQVV,≤ 0.2

row,Variant,one-hybrid fitness for binding NBS DNA
1,VRMV,≤ 0.2
2,RSFA,≤ 0.2
3,RCFA,≤ 0.2
4,RCAA,0.234
5,RRAA,0.664
6,RRFA,0.569
7,RPAA,≤ 0.2
8,FQVR,≤ 0.2
9,TYLE,≤ 0.2
10,YVWI,≤ 0.2
11,RSYA,≤ 0.2
12,RSTA,≤ 0.2
13,RSSA,≤ 0.2
14,RPGA,≤ 0.2
15,RRSA,0.605
16,RCYA,0.24
17,RCGA,0.259
18,RRYA,0.684
19,RCTA,0.238
20,RRTA,0.619
21,RRGA,0.664
22,RCSA,0.232
